# HPGD block – inhibitors of human 15-hydroxyprostaglandin dehydrogenase (HPGD). Potency, µM, for inactives: at the highest dose activity change, negative = inhibition, actives largely listed as inhibitors. 4.3% of 150,000 active. purified HPGD, NADH fluorescence kinetic, PGE2 substrate. P15428. AID 894; also: potency is read from the fitted curve at half-maximal effect
# Target sequence (P15428 whole entry, looked up): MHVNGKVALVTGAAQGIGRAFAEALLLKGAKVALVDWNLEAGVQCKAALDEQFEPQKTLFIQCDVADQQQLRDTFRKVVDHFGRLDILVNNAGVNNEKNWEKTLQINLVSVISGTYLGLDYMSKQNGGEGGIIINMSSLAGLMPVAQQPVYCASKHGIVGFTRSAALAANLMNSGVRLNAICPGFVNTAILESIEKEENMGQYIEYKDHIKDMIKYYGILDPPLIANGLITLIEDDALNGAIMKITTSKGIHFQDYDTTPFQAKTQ
#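 20 nM HPGD preincubated 15 min at room temperature with compound in 50 mM Tris-HCl pH 8, 0.01% Tween 20. Started with 1 mM NAD+ and 30 uM prostaglandin E2; NADH fluorescence (360/450 nm) read 5 times over 30-s intervals, last minus first.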
# IMPase inh – membrane-permeable compound that blocks inositol monophosphatase; P97697; CHO-M1 cells, IP1 accumulation, HTRF TR-FRET ratio; inhibition (IP1 accumulation), % at 46.1 µM; 120,000 tested, under 10 active; AID 901; active = well fitted curve in the direction sought with a large enough effect in the signal ratio, not every such curve was filed as active; inconclusive = small, poorly fitted or top-dose-only effect, or a change in a side signal; inactive = no such curve, though single readings can be large or run the other way; the % refers to the signal ratio;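 also: cells stimulated with carbachol in lithium chloride buffer; plate controls were DMSO basal wells for no effect and reference inhibitor wells for full effect; higher means more IMPase inhibition seen as more IP1 and lower FRET ratio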
# Target sequence (P97697 whole entry, looked up): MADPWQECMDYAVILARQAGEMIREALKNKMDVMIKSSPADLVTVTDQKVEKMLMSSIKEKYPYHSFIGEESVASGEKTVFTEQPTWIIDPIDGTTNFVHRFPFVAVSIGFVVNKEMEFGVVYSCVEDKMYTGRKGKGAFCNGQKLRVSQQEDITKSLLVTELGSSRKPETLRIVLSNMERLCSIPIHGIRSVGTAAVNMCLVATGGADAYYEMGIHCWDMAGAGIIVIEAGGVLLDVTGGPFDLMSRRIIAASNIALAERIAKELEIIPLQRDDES
#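 Elevated IP1 in lysates lowers TR-FRET signal (665/620 ratio and 620 channel reported). Cells were CHO-M1, given carbachol (50 uM as added) plus 50mM LiCl, pH 7.4, 30 min, 37C; compounds titrated up to 46 uM; AC50 by Hill equation.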
# ALDH1A1 block – inhibitors of human aldehyde dehydrogenase 1A1 | Purified ALDH1A1, NADH fluorescence, propionaldehyde substrate | 7.3% of 220,000 active | P00352 | Potency, µM (top dose mostly 75.3 µM), for the others: at the highest dose activity, negative = inhibition, usual class: inhibitors;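 also: potency is read from the fitted curve at half-maximal effect; plate controls were no enzyme wells and a reference inhibitor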
# * marks the source's active call; other numbers are inactive results; ? = inconclusive; . = not tested or not shown; ! = not confirmed by another sample; [ ] = another dose, or the depositor's remark. Sampled rows, rich in hits. Any-hit rate of the full collection: about 9%. Unless noted, calls follow the shape of the dose curve; as a rule, active = well fitted inhibition curve with a large enough effect (not every such curve was filed as active); inconclusive = small, poorly fitted or top-dose-only effect, or another doubt; inactive = no such curve, though single readings can be large or run the other way. Unless noted, % is scaled to controls: 0 for no effect and ±100 for the full control effect.
SMILES,HPGD block,IMPase inh,ALDH1A1 block
CCOC(=O)c1ccc(COC(=O)c2ccc3c(c2)-c2ccccc2C3=O)cc1,-16%,-5,-3%
[O-]/[N+](=C\c1ccccc1)[C@@H]1CCCC[C@@H]1/[N+]([O-])=C/c1ccccc1,.,15,1%
Clc1cccc2sc(N3CCN(c4ccccc4)CC3)nc12,-27%,-9,4%
Cn1nnnc1SCCNS(=O)(=O)c1ccccc1,-10%,8,-10%
CCc1ccc(NC(=S)N(Cc2ccccc2)Cc2ccccn2)cc1,.,.,-4%
CN(C)c1ccc(N=Cc2ccco2)cc1,-29%,71,5µM*
O=C(O)c1ccc(CSc2nc(-c3ccc(Cl)cc3)cc(C(F)(F)F)n2)cc1,13µM*,-1,2%
CC1CCC2C(=O)N(c3ccc(Cc4ccncc4)cc3)C(=O)C2C1 (centres undefined),.,.,5%
CCCCCCN(C(=O)CCCCCN1C(=O)NC(c2ccc3ccccc3c2)C(C(=O)OCc2ccccc2)=C1C)C(C(=O)NCCCC)c1ccc(OCC(=O)OC)c(C(=O)OC)c1 (centres undefined),-12%,.,-8%
CCOC(=O)C1(CC2CC2)CCN(Cc2ccc3cccc(F)c3n2)CC1,.,.,-6%
Cn1c(=O)c2c(ncn2CC(=O)Nc2cccc(S(=O)(=O)Nc3ccccc3F)c2)n(C)c1=O,.,.,7.9µM*
O=C(NC1CC2CCC(C1)N2C(=O)NCc1ccccc1)NC12CC3CC(CC(C3)C1)C2 (centres undefined),1%,3,0%
CN(C)c1ccc(C2OC(=O)C(C)(C)C(=O)C2(C)C)cc1 (centres undefined),.,?,7%
O=C(c1ccc(Br)o1)N(Cc1ccccc1)c1ccccn1,-11%,2,?
CC(C)(C)SCCNS(=O)(=O)c1ccccc1,-11%,-4,?
CCn1c2ccccc2c2nnc(SCC(=O)NC3CCS(=O)(=O)C3)nc21 (centres undefined),32µM*,-4,-3%
CC(Sc1nc(-c2ccccc2)cc(C(F)(F)F)n1)C(=O)N1CCCC1 (centres undefined),-14%,9,12%
O=C(Nc1ccncc1)C1CCN(S(=O)(=O)c2cccs2)CC1,.,.,2%
Cc1ccc(OCc2ccc(C(=O)N3CCOCC3)cc2)cc1C,25µM*,12,0%
S=c1nc[nH]c2nc[nH]c12,?,.,7.9µM*
O=C(c1ccc(S(=O)(=O)c2ccc(Cl)cc2)cc1)N1CCOCC1,.,.,12%
Cc1ccc(S(=O)(=O)NCCNC(=O)N2CCOCC2)cc1,-8%,2,-1%
Cc1ccc(NC(=O)Cn2cccc2)c(C)c1,2.2µM*,-2,-1%
Cc1ccc(S(=O)(=O)NCc2ccco2)cc1C(N)=O,.,.,2%
Cc1ccc(OCC(=O)Nc2cc(C(=O)O)cc(C(=O)O)c2)cc1C,.,.,15%
SMILES,HPGD block,IMPase inh,ALDH1A1 block
CSC1=N/C(=C\c2ccc(Cl)cc2)C(=O)N1N(C)C,.,.,5%
CC(c1ccccc1)N1CCn2c(nc3cc(NC(=O)NC4CCCCC4)ccc32)C1 (centres undefined),?,0,?
O=C(Nc1ccccc1)c1nsnc1C(=O)Nc1ccccc1,.,.,6%
Cc1c(CN(C)C(=O)c2sc3cc(Cl)ccc3c2Cl)cnn1C,20µM*,-2,?
Cn1c(=O)[nH]c(=O)c2c1nc(Br)n2CCSc1ncccn1,-10%,-3,15%
CCN(CC)C(=O)c1sc(NC(=O)C(C)Sc2nc(-c3ccccc3)cc(C(F)(F)F)n2)c(C(=O)OC)c1C (centres undefined),.,14,.
CCn1c(SCC(=O)NCc2ccco2)nnc1-c1ccncc1,.,.,-4%
Cc1cccc(OCC(=O)Nc2sc3c(c2C#N)CCC3)c1,-9%,-3[1.84 µM],7%
O=C(CSc1nnc(-c2cc3ccccc3cc2O)n1Cc1ccco1)N1CCc2ccccc2C1,-21%,3,35µM*
COc1ccc(N=C2S/C(=C\c3ccco3)C(=O)N2CC(C)C)cc1,-1%,-6,?
CCO[C@H]1OC(C(=O)N2CCN(Cc3ccc4c(c3)OCO4)CC2)=C[C@@H](c2ccc(C(F)(F)F)cc2)[C@@H]1CCCO,.,.,-8%
CCc1ccc(S(=O)(=O)N(C(=O)Oc2ccccc2)c2ccc3oc(C)c(C(=O)OC)c3c2)cc1,.,-6,.
CC(=O)Oc1cccc(N2C(=O)c3ccc(C(=O)Nc4cccnc4)cc3C2=O)c1,.,.,18µM*
Cc1ccc(C)c(-n2nnnc2SCC(=O)NNC(=O)c2ccco2)c1,.,.,8.9µM*
CCc1cc(C(=O)NNC(=S)Nc2cc(C)ccc2C)cs1,-15%,-9,?
CCC(=O)Oc1ccc(C2Nc3ccccc3-c3nnc(SC)nc3O2)cc1 (centres undefined),.,4,.
CC(/C=N/NC(=O)Cc1cccn1C)=C\c1ccco1,?,-1[1.84 µM],14µM*
C(=C/c1ccccc1)/CN1CCN(C(c2ccccc2)c2ccccc2)CC1,-13%,15[20.6 µM],-7%[20.9 µM]
Cc1ccc2nc(SCC(=O)N3c4ccccc4CC3C)c(C)cc2c1 (centres undefined),-28%,?,25µM*
Cc1ccc(NC(=O)CNc2ccccc2CN(C)C2CCCCC2)cc1,.,.,20µM*
C=CCn1c(SCc2c(C(=O)OC)sc(N)c2C(=O)OC)nnc1-c1ccc(Br)cc1,?,-1,25µM*
O=C(NCc1ccccn1)c1cccc([N+](=O)[O-])c1,-9%,3,3%
O=C(CCCNS(=O)(=O)c1cccc2nsnc12)NCc1ccc(Cl)cc1,-8%,0,?
Cc1sc2nc(SCC(=O)c3cc(C)n(CC4CCCO4)c3C)n(C(C)C)c(=O)c2c1C (centres undefined),-13%,2,-9%
CCOC(=O)c1ccccc1Nc1cc(C)nc2nc(C)nn12,2.2µM*,-5,5%
SMILES,HPGD block,IMPase inh,ALDH1A1 block
COCCn1c(=O)c2c(nc3n2CCN3c2ccc(C)cc2)n(C)c1=O,1%,6,8%
O=C(NNC1OC(CO)C(O)C(O)C1O)c1cccc(Br)c1 (centres undefined),.,.,11µM*
CCN(C(=O)CSc1nnc(-c2c[nH]c3ccccc23)o1)C1CCS(=O)(=O)C1 (centres undefined),.,.,4%
COc1ccc(NC(=O)COC(=O)/C=C/c2cnc3ccccc3n2)cc1,.,.,3%
O=C(CN1C(=O)CC(c2ccccc2)S(=O)(=O)c2ccccc21)N1CCCC1 (centres undefined),.,.,4%
C=CCSc1nnc(NC(=O)CSc2nc3ccccc3[nH]2)s1,?,0,-6%
COC(=O)c1ccccc1,-5%,.,8%
O=C(CSc1nnnn1-c1ccc(F)cc1)c1ccc(O)c(O)c1,.,.,22µM*
CCCN1CCN(C(=S)Nc2sc(CC)cc2C(=O)OC)CC1,.,.,-7%
Cc1ccc(OCCCn2c(-c3ccc(Cl)cc3)nc3ccccc3c2=O)cc1C,.,-8,.
COC(=O)c1cc2oc(C)cc2n1CC(=O)N1CCCc2ccccc21,-17%,7,20µM*
O=C(CSc1n[nH]c(-c2ccccc2)n1)Nc1ccc(N2CCOCC2)cc1,.,.,22µM*
O=C(NCc1ccccn1)c1ccc(CNS(=O)(=O)c2cccc(Cl)c2)cc1,-7%,.,3%
C[C@]12CCC(=O)C=C1CCC1C2C(O)C[C@]2(C)C1CC[C@]2(O)C(=O)CO (some centres undefined),-1%,.,10%
COC(=O)CCC(=O)NC(=S)Nc1sc(C)c(C)c1C(N)=O,-30%,.,?
COc1ccc(-n2c(=S)[nH]c3cc(C(=O)NCCCN4CCCC4=O)ccc3c2=O)c(OC)c1,-16%,-2,14µM*
CCOc1ccc(NC(=S)Nc2ccc(OCC)cc2)cc1,.,.,4%
COc1cnc(-c2ccccn2)nc1Sc1ccccc1,.,.,10µM*
CCOc1ccc(N2C(=O)CC(NC3CCCCNC3=O)C2=O)cc1 (centres undefined),-3%,23,20µM*
